These results are taken from PubChem BioAssay.

Each structure is given as a SMILES string. Active and inactive are the calls of the source.

The nature of experiment [1]: small molecules captured by biotinylated probe aFSTL3 – biochemical, small-molecule microarray, fluorescence 635/667, stem cell growth factor project, primary screen (AID 1064).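 Also: measures binding of the biotinylated anti-FSTL3 antibody to printed compounds.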 Particulars: higher = more signal.
Experiment [2] in a line: binders from COS7 lysate, DM2A8 probe, primary screen, torsin A project, cell lysate, small-molecule microarray, fluorescence 635/667 (AID 1065). Particulars: higher = more signal, COS7 lysate expressing mutant human TOR1A.
The nature of experiment [3]: small molecules captured by biotinylated probe aFGF2 – biochemical, small-molecule microarray, fluorescence 635/667, stem cell growth factor project, primary screen (AID 1067).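 Also: measures binding of biotinylated aFGF2 protein to printed compounds on slides; z-score merges feature fluorescence and signal-to-noise across triplicate slides.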 Particulars: higher = more signal.
Experiment [4] in a line: small molecules captured by biotinylated probe aFGF10 – biochemical, small-molecule microarray, fluorescence 635/667, stem cell growth factor project, primary screen (AID 1071).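 Also: score merges 667 nm spot intensity and signal to noise from triplicate slides.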 Particulars: higher = more signal.
Experiment [5] concerns the target Neurogenic locus notch homolog protein 2 (Homo sapiens) (UniProt Q04721). Nature of the experiment: small molecules binding Notch2 protein – biochemical, small-molecule microarray, 635 nm fluorescence, stem cell growth factors, primary screen (AID 1073). Particulars: higher = more signal.
Experiment [6] concerns the target Pro-neuregulin-1, membrane-bound isoform (Homo sapiens) (UniProt Q02297). Nature of the experiment: small molecules binding neuregulin-1 protein – biochemical, small-molecule microarray, fluorescence 635/667, psychiatric disease protein project, primary screen (AID 1075).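 Also: score combines 667 nm spot fluorescence with signal to noise.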 Particulars: NRG1 binding, 635 nm fluorescence, higher = more signal.
The test system of experiment [7] is Neuregulin-1 EGF-like domain. Put plainly: small molecules binding NRG1 EGF domain – biochemical, small-molecule microarray, 635 nm fluorescence, primary screen (AID 1081).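 Also: binding of the protein to compounds printed on small-molecule microarray slides.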 Particulars: higher = more signal.
The nature of experiment [8]: FRG1 expression reporter modulators in myotubes – cell-based, C2C12 myotubes, firefly/Renilla luciferase, luminescence, FRG1 inhibition for FSHD, primary screen (AID 1084). Particulars: FRG1 promoter luciferase, higher = more signal, called active from +8 up or from −8 down.
Experiment [9] can be described thus: small molecules captured by biotinylated probe aFST – biochemical, small-molecule microarray, fluorescence 635/667, stem cell growth factor project, primary screen (AID 1086).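 Also: score merges 667 nm fluorescence with signal-to-noise of each printed compound spot.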 Particulars: higher = more signal.
A short description of experiment [10]: binders of probe aHhip on microarray, primary screen, stem cell growth factor project, biochemical, small-molecule microarray, fluorescence 635/667 (AID 1087).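 Also: score merges spot fluorescence at 667nm with spot signal to noise ratio.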 Particulars: higher = more signal.

Sequence of Pro-neuregulin-1, membrane-bound isoform (Homo sapiens) (Q02297 whole entry, looked up, the tested form may be a part, canonical isoform): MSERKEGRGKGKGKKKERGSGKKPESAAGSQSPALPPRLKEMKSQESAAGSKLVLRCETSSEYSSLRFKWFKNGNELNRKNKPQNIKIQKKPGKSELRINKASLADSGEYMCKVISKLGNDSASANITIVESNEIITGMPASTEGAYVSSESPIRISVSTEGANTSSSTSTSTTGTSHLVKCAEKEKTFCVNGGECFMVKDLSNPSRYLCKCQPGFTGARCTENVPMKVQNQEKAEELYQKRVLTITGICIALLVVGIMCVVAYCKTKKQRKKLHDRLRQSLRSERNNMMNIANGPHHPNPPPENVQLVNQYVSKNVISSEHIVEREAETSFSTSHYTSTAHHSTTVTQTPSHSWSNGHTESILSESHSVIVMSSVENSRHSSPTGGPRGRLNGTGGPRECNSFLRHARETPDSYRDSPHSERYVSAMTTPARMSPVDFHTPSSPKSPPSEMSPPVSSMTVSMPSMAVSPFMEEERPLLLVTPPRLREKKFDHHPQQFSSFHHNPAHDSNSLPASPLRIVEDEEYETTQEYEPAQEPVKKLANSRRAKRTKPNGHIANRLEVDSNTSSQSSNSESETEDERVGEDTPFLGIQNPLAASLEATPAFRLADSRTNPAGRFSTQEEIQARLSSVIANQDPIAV
Sequence of Neurogenic locus notch homolog protein 2 (Homo sapiens) (Q04721 whole entry, looked up, canonical isoform): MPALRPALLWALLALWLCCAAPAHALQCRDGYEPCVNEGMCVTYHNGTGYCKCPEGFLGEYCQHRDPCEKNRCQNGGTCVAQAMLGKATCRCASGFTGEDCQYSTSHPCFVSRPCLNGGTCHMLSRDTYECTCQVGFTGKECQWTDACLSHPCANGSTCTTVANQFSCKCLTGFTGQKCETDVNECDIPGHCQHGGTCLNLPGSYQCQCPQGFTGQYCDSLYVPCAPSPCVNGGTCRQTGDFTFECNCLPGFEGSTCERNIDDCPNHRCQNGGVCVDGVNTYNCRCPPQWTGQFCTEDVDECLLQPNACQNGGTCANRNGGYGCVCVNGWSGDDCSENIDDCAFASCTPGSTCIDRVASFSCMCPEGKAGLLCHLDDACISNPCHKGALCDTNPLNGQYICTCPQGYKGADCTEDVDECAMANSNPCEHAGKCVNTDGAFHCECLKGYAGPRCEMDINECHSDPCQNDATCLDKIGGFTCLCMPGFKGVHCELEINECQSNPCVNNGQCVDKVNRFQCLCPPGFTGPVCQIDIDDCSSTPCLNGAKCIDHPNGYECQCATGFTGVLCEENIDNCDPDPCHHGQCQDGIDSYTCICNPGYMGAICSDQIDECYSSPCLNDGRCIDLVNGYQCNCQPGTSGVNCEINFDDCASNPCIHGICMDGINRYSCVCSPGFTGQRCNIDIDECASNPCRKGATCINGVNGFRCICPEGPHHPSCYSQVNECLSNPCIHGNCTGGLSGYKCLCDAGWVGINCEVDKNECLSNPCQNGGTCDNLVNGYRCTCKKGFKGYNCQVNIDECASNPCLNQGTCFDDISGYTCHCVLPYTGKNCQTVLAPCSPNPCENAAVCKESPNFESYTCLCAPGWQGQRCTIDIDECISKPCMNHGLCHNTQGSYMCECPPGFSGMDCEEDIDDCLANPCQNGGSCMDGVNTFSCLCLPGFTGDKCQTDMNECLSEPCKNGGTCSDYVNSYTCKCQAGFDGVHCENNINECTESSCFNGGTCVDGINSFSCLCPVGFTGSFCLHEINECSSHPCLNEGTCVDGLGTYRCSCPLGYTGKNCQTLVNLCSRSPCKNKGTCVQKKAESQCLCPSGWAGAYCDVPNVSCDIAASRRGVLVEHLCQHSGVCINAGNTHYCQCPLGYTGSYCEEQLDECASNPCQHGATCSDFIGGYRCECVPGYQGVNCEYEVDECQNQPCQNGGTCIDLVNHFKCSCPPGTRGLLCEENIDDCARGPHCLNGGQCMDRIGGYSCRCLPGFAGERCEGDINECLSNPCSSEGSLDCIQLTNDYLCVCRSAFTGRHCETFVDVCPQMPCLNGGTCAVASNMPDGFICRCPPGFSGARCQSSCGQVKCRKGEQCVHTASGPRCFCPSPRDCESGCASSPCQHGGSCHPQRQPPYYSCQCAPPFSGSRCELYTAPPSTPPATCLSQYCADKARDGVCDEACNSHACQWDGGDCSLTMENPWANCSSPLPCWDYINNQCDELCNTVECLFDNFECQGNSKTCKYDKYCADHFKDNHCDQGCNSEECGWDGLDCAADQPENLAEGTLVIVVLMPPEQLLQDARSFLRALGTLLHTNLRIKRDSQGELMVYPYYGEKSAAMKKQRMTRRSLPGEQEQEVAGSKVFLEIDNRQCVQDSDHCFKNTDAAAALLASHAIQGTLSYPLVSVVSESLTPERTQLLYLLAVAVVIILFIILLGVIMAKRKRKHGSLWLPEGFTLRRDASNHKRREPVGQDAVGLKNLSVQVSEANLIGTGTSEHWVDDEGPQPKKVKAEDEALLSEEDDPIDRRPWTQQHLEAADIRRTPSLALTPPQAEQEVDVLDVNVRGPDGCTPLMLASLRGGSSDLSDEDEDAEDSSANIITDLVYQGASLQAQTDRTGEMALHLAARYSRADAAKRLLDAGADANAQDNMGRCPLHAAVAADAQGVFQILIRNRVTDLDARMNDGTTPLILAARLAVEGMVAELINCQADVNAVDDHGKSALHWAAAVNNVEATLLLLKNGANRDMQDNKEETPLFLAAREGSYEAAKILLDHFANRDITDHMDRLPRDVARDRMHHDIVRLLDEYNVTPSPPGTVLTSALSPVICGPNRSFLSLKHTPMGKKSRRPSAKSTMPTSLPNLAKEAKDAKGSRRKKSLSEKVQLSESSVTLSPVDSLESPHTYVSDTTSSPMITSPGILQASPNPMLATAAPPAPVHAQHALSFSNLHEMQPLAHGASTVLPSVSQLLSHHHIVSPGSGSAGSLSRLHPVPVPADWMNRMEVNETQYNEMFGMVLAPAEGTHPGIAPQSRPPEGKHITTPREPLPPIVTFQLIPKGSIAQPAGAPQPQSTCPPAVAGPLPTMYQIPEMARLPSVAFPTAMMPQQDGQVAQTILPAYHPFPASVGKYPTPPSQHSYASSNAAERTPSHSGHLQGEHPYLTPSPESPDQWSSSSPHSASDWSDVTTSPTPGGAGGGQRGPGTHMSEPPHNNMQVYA

As for `CCc1cc2c(nc1CC)CCN(CCC(C)=NO[C@@H]1O[C@H](COC(C)=O)[C@@H](OC(C)=O)[C@H](OC(C)=O)[C@H]1OC(C)=O)C2`, the composite z-score in experiment [1] is -0.191; in [2], 0.905; in experiment [3], 0.0333; in [4], 0.928; in experiment [5], 0.839; in experiment [6], 0.408. Also, the composite z-score was 0.996 in experiment [7], 0.365 in experiment [9] and -0.0994 in [10]. Further, in [8], the z-score is 1.05 (inactive).
Turning to `CCOC(=O)[C@H](Cc1ccccc1)NC(=O)CCC1CC(OC(=O)NCc2ccc3c(c2)OCO3)CC2(CCCC(COC(=O)NCCOC)O2)O1` (stereo not given in full), the composite z-score is -0.444 in experiment [1]; 1.85 in experiment [2]; -0.0533 in [3]; 0.688 in [4]; 0.994 in experiment [5]; 0.63 in experiment [6]. For the same molecule, the composite z-score stood at 0.773 in experiment [7], 0.412 in experiment [9] and 0.524 in [10]. Also, the z-score in experiment [8] was 1.75 (inactive).
Regarding `CCN1C(=O)[C@H]2[C@H]3[C@H](O)[C@H](O)CC(=NOC[C@@H](O)[C@H]4O[C@@H]5OC(C)(C)O[C@@H]5[C@H]4O)[C@@H]3CC[C@H]2C1=O`, the composite z-score was -0.635 in experiment [1]; -0.112 in experiment [2]; -0.173 in experiment [3]; 0.242 in experiment [4]; 0.352 in experiment [5]; 0.12 in experiment [6]. Besides, the composite z-score in [7] is -0.0114; in [9], 0.156; in experiment [10] it was -0.291. Further, the z-score in experiment [8] was -0.116 (inactive).
For `CC(=O)OC[C@H]1O[C@H](CC=NOC(C)CN2CCCCc3nc(C)c(C)cc32)C=C[C@@H]1OC(C)=O` (stereo not given in full), the composite z-score in experiment [1] is -0.349; in experiment [2], 2.35; in experiment [3], -0.071; in experiment [4], 0.325; in experiment [5], 0.965; in experiment [6], 0.0843. In addition, the composite z-score came to 0.978 in experiment [7], 0.0013 in experiment [9] and 0.158 in experiment [10]. Moreover, the z-score in [8] is 0.851 (inactive).
On to `CC(=O)OC[C@H]1O[C@@H](ON=C(C)C)[C@H](OC(C)=O)[C@@H](OC(C)=O)[C@@H]1OC(C)=O`, for which the composite z-score in experiment [1] is -0.133; in experiment [2], 1.57; in experiment [3] it was -0.194; in experiment [4] it was -0.526; in experiment [5], -0.105; in experiment [6], -1.53. Also, the composite z-score in [7] is -1.47; in [9], 0.298; in [10], -0.283. In experiment [8], the z-score was 0.212 (inactive).
Take `O=C1[C@H]2[C@H]3[C@H](O)[C@H](O)CC(=NO[C@@H]4O[C@H](CO)[C@@H](O)[C@H](O)[C@H]4O)[C@@H]3CC[C@H]2C(=O)N1C1CCCCC1`: the composite z-score in [1] was -0.599; in [2] it was -0.0085; in [3] it was -0.0924; in experiment [4], 0.233; in experiment [5] it was 0.598; in [6], 0.132. The figures for the composite z-score in [7], in experiment [9] and in experiment [10] were 0.0698, 0.296 and -0.0645, respectively. Moreover, the z-score in experiment [8] was -0.637 (inactive).
Consider `CC(C)=CCCC(C)=CCON=C1[C@H]2CCn3c(=O)n(-c4ccccc4)c(=O)n3[C@H]2[C@H](O)[C@@H]2O[C@H]12`, for which the composite z-score in experiment [1] is -0.279; in experiment [2] it was 0.207; in experiment [3], 0.0243; in experiment [4] it was 0.0859; in experiment [5], 0.934; in [6] it was 0.634. For the same molecule, the values for the composite z-score in experiment [7], in experiment [9] and in experiment [10] were 0.994, 0.516 and -0.0645, respectively. For the same molecule, the z-score in [8] was -1.52 (inactive).
`CCCNC(=O)OC[C@H]1O[C@H](CCON=C[C@@H](C)[C@H](OCc2ccccc2)C(C)C)C=C[C@@H]1Oc1ccc(OC)cc1`: the composite z-score is -0.273 in experiment [1]; 0.729 in experiment [2]; -0.161 in [3]; 0.416 in [4]; -0.566 in [5]; -0.645 in experiment [6]. For the same molecule, the composite z-score was -0.814 in [7], -0.307 in experiment [9] and -0.0346 in experiment [10]. Moreover, in experiment [8], the z-score was -0.748 (inactive).
`Cc1ccc2[nH]c3nc(CCCn4ccnc4-c4ccccc4)nnc3c2c1`: the composite z-score is -0.172 in [1]; 0.616 in [2]; -0.119 in [3]; 0.247 in [4]; 1.63 in experiment [5]; 0.742 in experiment [6]. Also, the composite z-score in experiment [7] came out at 1.12; in [9], 0.26; in [10], 0.0274. Further, the z-score in experiment [8] was 0.921 (inactive).
On to `COc1cccc([C@H](O)Cn2cc(-c3ccc(CON=C(C)C)cc3)nn2)c1`, for which the composite z-score is -0.131 in experiment [1]; 0.173 in experiment [2]; -0.0138 in experiment [3]; 0.0967 in experiment [4]; -0.193 in experiment [5]; -0.486 in [6]. Further, the composite z-score in experiment [7] is 0.0451; in experiment [9], 0.0775; in experiment [10], -0.185. For the same molecule, the z-score in experiment [8] is -0.291 (inactive).
Consider `CC(C)CON=C1C[C@@H](O)[C@@H](O)[C@@H]2[C@@H]3C(=O)N(Cc4ccccc4)C(=O)[C@@H]3CC[C@H]12`, for which the composite z-score in [1] was -0.467; in experiment [2], 0.0791; in [3], -0.143; in [4], -0.0185; in experiment [5], 0.587; in experiment [6], 0.349. In addition, the composite z-score in experiment [7] was 0.0796; in experiment [9], -0.153; in experiment [10] it was -0.204. In addition, in [8], the z-score was 0.602 (inactive).
For `CC1(C)O[C@H]2O[C@H]([C@H](O)CON=C3[C@H]4CCn5c(=O)n(-c6ccccc6)c(=O)n5[C@H]4[C@H](O)[C@@H]4O[C@H]34)[C@H](O)[C@H]2O1`, the composite z-score in experiment [1] is -0.278; in [2] it was 0.0391; in experiment [3], -0.154; in experiment [4], 0.157; in experiment [5], 0.0872; in [6] it was 0.762. The composite z-score in experiment [7] was -0.431; in [9], -0.081; in [10] it was -0.0994. The z-score in experiment [8] is -0.027 (inactive).
Take `COC(=O)[C@H](C)NC(=O)CCC1CC(OC(=O)NCc2cccc3ccccc23)CC2(CCCC(COC(=O)NCCCN3CCCC3=O)O2)O1` (stereo not given in full): the composite z-score in [1] is -0.669; in [2], -0.158; in [3] it was -0.141; in experiment [4], 0.119; in experiment [5], 1.43; in [6] it was 0.567. The figures for the composite z-score in [7], in [9] and in [10] were 0.925, 1.01 and 0.208, respectively. In [8], the z-score is -3.13 (inactive).
